From PubChem BioAssay (NCI) come the findings set out here.

The panel holds about 83,000 compounds, 20% with a hit somewhere; the sample as a whole holds those more often.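 Interpretation: 100, growth as untreated; towards 0, rising growth inhibition; 0, no net growth; 0 to -100, cell death. Compounds scoring below 10 were considered active.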 Unmarked numbers belong to inactive results. The source made the active and inactive calls.

The assay concerns MOLT-4 leukemia. As to the kind of experiment: NCI-60 one-dose screen, 48 h (100 = growth as untreated, 0 = no growth, -100 = all killed). The note with it: 10 µM unless noted. As for the experimental part:
Growth inhibition of the MOLT-4 human tumor cell line is measured as a screen for anti-cancer activity. Cells are grown in 96 well plates and exposed to the test compound for 48 hours. Compounds are tested at a single concentration, which is 10^-5 M for most compounds. The reported endpoint is percent growth (GI% or GIPRCNT), where numbers from 0 - 100% represent growth inhibition, and numbers from -100% - 0 represent cell death. For example, a value of 40 represents 60% growth inhibition. A value of 0 means no net growth occurred over the course of the experiment. A value of -40 indicates 40% of cells at the beginning of the experiment died by the end of the experiment. A value of -100 means all cells are dead at the end of the experiment.
NCI-60 Human Tumor Cell Lines Screen was performed using the standard one-dose NCI protocol, which is described in more detail at https://dtp.cancer.gov/discovery_development/nci-60/default.htm.
Compounds with GIPRCNT values below 10 were considered active. Activity score was based on GIPRCNT using the following formula: […]
Score is 0 for GIPRCNT values of 100 or above, 50 for GIPRCNT values of 0, and 100 for GIPRCNT values of -100.
As to `CCOC(=O)c1c(Nc2ccccc2)nn2c(N)c(C#N)c(-c3ccccc3)nc12`, the growth is 46.8%.
With `CN(C)CCCNc1c2ccc(Cl)cc2nc2c1oc1ccccc12`, the growth is -1.03% (active).
As for `Cc1ccc(-c2nc(C(Cl)Cl)nc3cc(-c4ccccc4)nn23)cc1`, the figure is 10.4%; as for `Clc1ccc2oc3c(NCCCN4CCOCC4)c4ccccc4nc3c2c1`, 4.08% (active); as for `C/C(=C(/c1ccc(Cl)cc1)c1ccc(OCCN)cc1)c1ccc(C)cc1`, 96.4%.
The figure for `CC(=O)Oc1ccccc1C(=O)Nc1cc(C(C)C)ccc1C` is 4.63% (active); for `O=C1/C(=C/C2=Cc3ccccc3OC2)SC(=S)N1c1ccc(F)cc1` it is 108%; for `COc1cc(/C=C/C(=O)c2cc(OC)c(OC)c(OC)c2)ccc1Oc1nc(NCCO)nc(N2CCOCC2)n1` it is 6.72% (active).
With `COc1ccccc1/C=C/C=N/NC1=NC2C(S1)N(C)C(=O)N2C` (stereo not given), the growth was 21%.
As for `Cn1cc(-c2cc(N)n3nc(-c4cn(C)c5ccc(Br)cc45)cc3n2)c2cc(Br)ccc21`, the figure is 48.9%; as for `COc1cc2cc(Oc3ccc(NC(=O)c4cccc(C(F)(F)F)c4)cc3)c(C)nc2cc1OCCN1CCCCC1`, 1.53% (active); as for `COC1CCN(Cc2ccc3c(NNC(=O)c4cnccn4)nc4cc(F)ccc4n23)C1` (stereo not given), 8.05% (active).
The figure for `O=C1NC(=C(Cl)Cl)/C(=N/S(=O)(=O)N2CCCCC2CC2(C(F)(F)F)N=N2)N1` (stereo not given) is -9.34% (active); for `CCOc1ccc2nc(NC(=O)c3ccc(C(F)(F)F)cc3)sc2c1` it is 103%; for `CCCSc1nc(Nc2ccc(/C(C)=N\NC(N)=S)cc2)c(C#N)c(-c2ccc(OC)cc2)n1` it is 80.4%.
Regarding `C[C@@H](Nc1c(C#N)cnc2ccc(-c3cnc(N)nc3)cc12)c1ccccc1`, the growth is 0.24% (active).
The figure for `COc1cc(/C=C/C(=O)c2ccccc2)ccc1Oc1nc(NCCO)nc(N2CCOCC2)n1` is 71.3%; for `CCN1C(=S)N(c2ccccc2)C2NC(=O)N(/N=C/C=C/c3ccccc3OC)C21` (stereo not given) it is 101%.
The figure for `O=C(CSc1nnc(-c2ccc3nc(-c4ccc(Cl)cc4)[nH]c3c2)o1)Nc1ccc(C(=O)/C=C/c2ccc(Cl)cc2)cc1` is 77.8%; for `COc1ccc(C(=O)/C=C/c2ccc(OCc3ccc(C)cc3)c(OC)c2)cc1OC` it is 29.4%.
As for `COc1ccc(NC(=O)c2sc3nc(-c4cnccn4)cc(-c4cccs4)c3c2N)cc1`, the growth is 83.5%.
The figure for `Cc1cc2nc3c4cc(Cl)ccc4n(CC(=O)NCCN(C)C)c3nc2cc1C` is -19.4% (active); for `COc1ccc(/C=C2\SC(=Nc3cc(C)[nH]n3)NC2=O)cc1` it is 94%.
For `COc1ccc(NC2=C(Cl)C(=O)C(C)=C(C)C2=O)cc1OC`, the growth was 40.1%.
For `COc1cc(-c2nc3ccc(-c4nnc(SCC(=O)Nc5ccc(C(=O)/C=C/c6ccc(Cl)cc6)cc5)o4)cc3[nH]2)cc(OC)c1OC`, the growth was 79.5%.
With `COc1ccc(C(=O)/C=C/c2ccc(OCc3ccc(Cl)cc3)c(OC)c2)cc1OC`, the growth is 38.6%.
Take `COc1cc(/C=C/C(=O)c2ccc(C)cc2)ccc1Oc1nc(NCCO)nc(N2CCOCC2)n1`: the growth was 0.537% (active).
As to `N#Cc1nc(-c2ccccc2)oc1N1CCC(CO)C1` (stereo not given), the growth was 108%.
As for `N#Cc1ccc(C(=O)CSc2nc(Nc3ccc(S(N)(=O)=O)cc3)c3ccccc3n2)cc1`, the figure is 106%; as for `CCN1C(=S)N(CC)C2C1NN=C1SC(c3ccccc3)=CC(=O)N12` (stereo not given), 97.7%.
The figure for `Cc1ccc2c(n1)C(=O)C(Cl)=C(Nc1cccc(C(C)C)c1)C2=O` is 35.4%; for `Nc1c(C(=O)Nc2ccc(Cl)cc2)sc2nc(-c3cnccn3)cc(-c3cccs3)c12` it is 70.1%.
As for `Cc1sc2c(c1C)c(=O)nc1c(-c3nc(-c4ccc(F)cc4)no3)n[nH]n12`, the figure is 104%; as for `COc1ccc(/C=C/C(=O)c2ccc(NC(=O)CSc3nnc(-c4ccc5nc(-c6ccc(Cl)cc6)[nH]c5c4)o3)cc2)cc1`, 64.4%; as for `COC(=O)C1CN(S(=O)(=O)/N=C2\NC(=O)NC2=C(Cl)Cl)C1`, 104%.
For the compound `CC(=O)Nc1cc(F)cc(-c2ccc3[nH]cc(-c4ccccc4)c3n2)c1`, the growth is 9.24% (active).
For the compound `C=C1CC[C@H]2[C@@](C)(CCC3OC(c4ccc(OCc5cn(C6CC(OC(C)=O)C(OC(C)=O)C(COC(C)=O)O6)nn5)cc4)OC[C@]32C)[C@@H]1/C=C/C1=CCOC1=O` (stereo not given in full), the growth was 62.1%.
As for `Cc1nc(-c2cc3ccccc3oc2=O)ccc1C(=O)/C=C/c1ccccn1`, the figure is 27.1%; as for `COc1cc(/C=C/C(=O)c2ccc(C(F)(F)F)cc2)ccc1Oc1nc(NCCO)nc(N2CCOCC2)n1`, 3.51% (active).
The figure for `COc1ccc(-c2csc(N/N=C/c3c(-c4ccc(S(C)(=O)=O)cc4)nc4ccccn34)n2)cc1` is 92.4%.
